# SW480 rereplic = A quantitative high throughput screen for small molecules that induce DNA re-replication in SW480 colon adenocarcinoma cells. SW480 DNA re-replication, Hoechst DNA content imaging, 48 h. Potency, µM (titrated, usually from 46.1 µM), inactives show top-dose re-replication activation, actives largely listed as activators. 340,000 tested, 1.8% active; also: potency is read from the fitted curve at half-maximal effect; % of control where 0% means no effect; nearly all actives have a fitted effect of over 55% in size
#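 Cells (250 per well) received 23 nL compound or DMSO by pin tool and were kept 48 hr at 37 C, 5% CO2. Nuclei were then stained with Hoechst for 40 min and scanned for DNA content.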
# VP16 counter = VP16 counterscreen qHTS for inhibitors of ROR gamma transcriptional activity; Drosophila S2 Gal4-VP16 UAS-luciferase, luminescence, 20 h; 310,000 tested, 3.5% active; Potency, µM (top dose mostly 53.6 µM), inactives show at the top dose activity, negative = inhibition, usual class: inhibitors;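 also: Gal4-VP16 expression switched on by copper sulfate through the metallothionein promoter; potency is read from the fitted curve at half-maximal effect; % is scaled to controls: 0 for no effect and ±100 for the full control effect; nearly all actives have a fitted effect of over 50% in size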
# MCF10A rereplic = A quantitative high throughput screen for small molecules that induce DNA re-replication in MCF 10a normal breast cells; MCF 10A DNA re-replication, Hoechst nuclear intensity, 48 h; Potency, µM (top dose mostly 46.1 µM), for the others: top-dose activity, positive = re-replication, usual class: activators; 350,000 tested, 2.9% active; AID 624296, 2012; also: potency is read from the fitted curve at half-maximal effect; % of control where 0% means no effect; nearly all actives have a fitted effect of over 50% in size
# IL1B secr inh = qHTS for Inhibitors of Inflammasome Signaling: IL-1-beta AlphaLISA Primary Screen. THP-1 LPS/ATP IL-1B secretion, AlphaLISA, 16 h; stronger effect = lower value. activity change, % at 57.5 µM. 360,000 tested, 4.7% active. AID 743279, 2014; in the data active = activity change below about -50%; inconclusive = mostly about -30% to -49%; also: % is scaled to controls: 0 for no effect and ±100 for the full control effect
#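 Secreted IL-1B measured by AlphaLISA bead assay after 16 h compound exposure of THP-1 cells; compounds (final up to 57.5 uM) added 1 h before LPS (250 ng/mL) and ATP (1.25 mM) stimulation; lower signal means less secretion.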
# RORgamma inh = qHTS for inhibitors of ROR gamma transcriptional activity. Potency, µM (highest dose often 53.6 µM), inactives show top-dose activity change, negative = inhibition, actives largely listed as inhibitors. 310,000 tested, 5.4% active. Drosophila S2 Gal4-RORgamma UAS-luciferase reporter, 20 h. Nuclear receptor ROR-gamma (Mus musculus), P51450; also: potency is read from the fitted curve at half-maximal effect; % is scaled to controls: 0 for no effect and ±100 for the full control effect; nearly all actives have a fitted effect of over 60% in size
# Target sequence (P51450 whole entry, looked up, the tested form may be a part): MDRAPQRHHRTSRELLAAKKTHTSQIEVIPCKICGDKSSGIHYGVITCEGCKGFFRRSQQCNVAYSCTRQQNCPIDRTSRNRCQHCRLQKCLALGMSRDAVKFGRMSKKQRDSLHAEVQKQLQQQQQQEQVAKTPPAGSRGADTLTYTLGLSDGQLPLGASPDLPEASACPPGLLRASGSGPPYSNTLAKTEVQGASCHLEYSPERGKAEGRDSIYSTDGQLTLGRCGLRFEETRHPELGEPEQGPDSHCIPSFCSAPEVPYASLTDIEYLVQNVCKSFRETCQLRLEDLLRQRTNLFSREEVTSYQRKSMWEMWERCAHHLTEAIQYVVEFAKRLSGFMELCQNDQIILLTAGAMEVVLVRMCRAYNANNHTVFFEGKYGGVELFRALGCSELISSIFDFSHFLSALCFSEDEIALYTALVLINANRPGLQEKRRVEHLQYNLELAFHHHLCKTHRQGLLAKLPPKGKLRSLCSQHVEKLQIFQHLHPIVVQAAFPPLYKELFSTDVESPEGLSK
#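 Using a luciferase readout, inhibitors were identified by reduced reporter activity in Drosophila cells coexpressing a copper-inducible Gal4–ROR gamma fusion and UAS-driven Photinus luciferase, incubated 20 hr after 700 uM copper sulfate.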
# Numbers without * were called inactive; ? = inconclusive; · = not tested or not shown; [ ] = remark or other dose. Only some compounds are listed: those with a hit (about 11% of all), similar ones and a draw of the others. Unless noted, calls follow the shape of the dose curve; as a rule, active = well fitted curve in the direction sought with a large enough effect; inconclusive = small, poorly fitted or top-dose-only effect, or another doubt; inactive = no such curve, though single readings can be large; an effect the other way counts as inactive or inconclusive.
SMILES,SW480 rereplic,VP16 counter,MCF10A rereplic,IL1B secr inh,RORgamma inh
Cc1cc(Br)cn2c(Cc3ccsc3)c(C(C)(C)C)nc12,·,·,·,12,·
COc1ccc(/C=C/c2nc(-c3ccccc3)cc(=O)[nH]2)cc1,?,-8%,?,-5,-37%
O=C1NC[C@H](CCCCN2CCN(CC3CCCCC3)C(=O)C2=O)N(CCC2CCCCC2)C1=O,·,·,·,-14,·
O=C(Nc1nnc(C2=COCCO2)o1)c1cccc(F)c1,26%,0.56µM*,8%,-1,0.63µM*
COc1ccc(Nc2nc(N)nc(CN3CCc4ccccc4C3)n2)cc1,?,2%,?,21,-2%
C=C(C)c1cccc(C(C)(C)NC(=O)N2CCN(C(=O)OCC)CC2)c1,·,·,·,9,·
O=C(/C=C(\O)c1ccccc1)c1ccccc1O,·,4.5µM*,·,·,4.5µM*
Cn1c(=O)n(CCCOc2ccc(Cl)cc2)c2ccccc21,-6%,3%[0.365 µM],7%,-14,2%
CC(CCc1ccccc1)NC(=O)CN(C)Cc1ccc(F)cc1 (stereo not given),-3%,-3%,13%,-12,2%
O=C(NCCCN1CCc2ccccc2C1)Nc1ccc(Cl)cc1,-1%,15%,0%,-55*,25%
O=C(c1ccc(CN2CCc3ccccc3C2)cc1)N1CCN(c2ccc(F)cc2)CC1,-10%,·,7.3µM*,-63*,·
CC(CNS(=O)(=O)c1ccccc1)(c1ccccc1)N1CCCCC1 (stereo not given),2.6µM*,-5%,-1%,3,-12%
CN1CCN(/N=C/c2c3ccccc3c(Cl)c3ccccc23)CC1,?,-2%,?,-74*,?
CCOC(=O)/C=C/C(=O)OCC(=O)Nc1ccc(C)cc1,14%,17%,?,-18,-24%
COc1ccc2nc(N=Nc3c(O)ccc4ccccc34)sc2c1,-5%,4.5µM*,4%,·,1µM*
COc1cc(CN2CCC(Cc3ccccc3)CC2)cc(OC)c1OC,1%,-2%,?,-26,-32%
O=C(NCc1ccccc1)c1cc(-c2cccc(O)c2)on1,6.5µM*,0%,?,-19,-3%
Cc1ccc(NC2Sc3ccccc3NC2=O)cc1 (stereo not given),-1%,?,1%,25,11µM*
COC(=O)C/C=C\[C@@H](C)[C@@H](/C=N\OCC[C@@H]1C=C[C@H](OC(C)=O)[C@H](COC(C)=O)O1)OC,·,9%[10 µM],·,·,14%[10 µM]
CC(=O)NCCNC(=O)Cn1nnc(-c2ccccc2)c1COc1ccc2ccccc2c1,·,·,·,25,·
COc1ccc2cc3cc(C(=O)NCC4CCCO4)oc3nc2c1 (stereo not given),-3%,-2%,-2%,-56*,27%
COc1cccc(C2=CC(c3ccc(N(C)C)cc3)n3nnnc3N2)c1 (stereo not given),?,4%,16µM*,-3,-38%
COc1ccc(CCNC(=O)c2ccc(CS(=O)Cc3ccc(C)cc3)o2)cc1OC (stereo not given),-21%,-6%,1%,4,8%
CN(C)CCCN(Cc1cc2cc3c(cc2[nH]c1=O)OCO3)C(=S)NCc1ccco1,4%,0%,27%,?,-10%
Cc1cc(C)nc(N2CCN(c3ccc(F)cc3)CC2)n1,-34%,3%,?,9,-2%
SMILES,SW480 rereplic,VP16 counter,MCF10A rereplic,IL1B secr inh,RORgamma inh
Oc1cc2c(cc1C(c1ccc(Br)cc1)N1CCCC1)OCO2 (stereo not given),?,8%,?,-102*,-3%
Cc1cccc(N2CN(Cc3ccco3)CNC2=S)c1,-8%,?,-12%,10,11µM*
CN(C)c1ccc(/C=C(\NC(=O)c2ccccc2)C(=O)NCCN2CCOCC2)cc1,-21%,-9%,-17%,-13,-29%
COc1cc(C(=O)NNc2nc3cc4c(cc3s2)OCO4)cc(OC)c1OC,-1%,13µM*,?,-18,?
COc1ccc(C2(c3ccc(O)cc3O)CC(c3ccccc3Cl)NC(=S)N2)cc1 (stereo not given),-88%,-13%,-4%,-90*,1%
O=C(O)[C@H]1O[C@@H](Oc2ccc3ccc(=O)oc3c2)[C@H](O)[C@@H](O)[C@@H]1O,·,4%,·,·,0%
O=C(O)c1ccc2cccnc2c1O,6%,-20%,2%,16,14µM*
CC(=O)c1sc(N/N=C\c2ccc(Br)cc2)nc1C,?,?,18µM*,-3,?
N#Cc1ccc(Sc2nc3ccccc3[nH]2)cc1C#N,7%,?,3%,-22,-12%
O=C(Cc1ccccc1)Nc1cccc(N2C(=O)C=CC2=O)c1,9.2µM*,5µM*,12µM*,-67*,3.5µM*
c1ccc(N2N=C(c3cccs3)CC2c2ccco2)cc1 (stereo not given),8.2µM*,9%,8.2µM*,14,12%
CN(C(=O)COC(=O)COc1ccc(Cl)cc1Cl)c1c(N)n(Cc2ccccc2)c(=O)[nH]c1=O,0%,·,-6%,11,·
CN1C=Nc2c(ncn2C2CCC(CO)O2)C1O (stereo not given),·,·,·,16,·
COc1ccc(C(=O)CC(=O)C(=O)Nc2ccccc2OC)cc1,-4%,4.5µM*,21%,33,5.6µM*
COc1ccc2[nH]cc(CCNC(=O)CC[C@H]3O[C@@H](n4cc(C)c(=O)[nH]c4=O)C[C@@H]3O)c2c1,-1%,·,-12%,12,·
CCN(CC)CCNC(=O)c1ccc2c(c1NCCO)C(=O)c1ccccc1C2=O,?,-25%,-1%,-53*,?
NC(=S)N/N=C/C=C/c1ccccc1,-2%,?,?,-23,2µM*
O=C(C1=C(O)C(=O)N(CCc2ccccc2)C1c1cccs1)c1ccco1 (stereo not given),-8%,-3%,-2%,109,-2%
COc1ccc(C(=O)CC(=O)c2ccc(F)cc2)cc1,0%,·,-1%,-53*,·

# Screening data: PubChem BioAssay, National Center for Advancing Translational Sciences (NCATS)
